From PubChem BioAssay (NCATS)
Results filed as inconclusive are left out. Active and inactive are the calls of the source. Calls follow the shape of the dose curve; as a rule, active = well fitted inhibition curve with a large enough effect; inconclusive = small, poorly fitted or top-dose-only effect; inactive = flat fitted curve, though single readings scatter. Where a SMILES comes first, the peptide text is derived from it. Bridges are numbered along the chain shown (N, C = ends). [ ]: non-standard residue; d: D form. hArg = N=C(N)NCCCC[C@H](N)C(=O)O; Mpa = O=C(O)CCS

What was measured:
TAB109 = assay: qHTS profiling for inhibitors of Plasmodium falciparum proliferation (AID 504749);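 also: 0% = DMSO vehicle and full inhibition = artemisinin control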; conditions: P. falciparum in erythrocytes, SYBR Green DNA, 72 h; series mostly up to 28.7 µM
Outline: (§1)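 P. falciparum-infected erythrocytes (0.3% parasitemia, 2.5% hematocrit final) were exposed to compounds for 72 h at 37 C in 5% CO2, then lysed with SYBR Green buffer overnight at room temperature; parasite DNA fluorescence was normalized to artemisinin and DMSO controls.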

TAB113 = assay: as above; conditions: P. falciparum in erythrocytes, SYBR Green DNA, 72 h; series mostly up to 28.7 µM
Outline: as §1

TAB165 = assay: as above; conditions: P. falciparum in erythrocytes, SYBR Green DNA, 72 h; series mostly up to 28.7 µM
Outline: as §1

CRL-7250 = normal cell line; assay: Cytotoxic Profiling of Annotated Libraries Using Quantitative High-Throughput Screening (AID 1296008); conditions: Five cell lines viability, CellTiter-Glo ATP luminescence, 48-72 h; active compounds read low; as to max response: % is scaled to controls: 0 for no effect and ±100 for the full control effect
Outline: (§2)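 Compounds were pin-transferred onto cells and incubated 48 or 72 hr at 37 degree Celsius, 95% humidity. CellTiter-Glo was added, plates sat 10 min at room temperature, then ATP-coupled luminescence was imaged as the viability read-out.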

HEK293 = assay: as above; conditions: Five cell lines viability, CellTiter-Glo ATP luminescence, 48-72 h; active compounds read low
Outline: as §2

HaCat [1] = assay: as above; conditions: Five cell lines viability, CellTiter-Glo ATP luminescence, 48-72 h; active compounds read low
Outline: as §2

KB-3-1 = assay: as above; conditions: Five cell lines viability, CellTiter-Glo ATP luminescence, 48-72 h, active compounds read low
Outline: as §2

NIH3T3 = assay: as above; conditions: Five cell lines viability, CellTiter-Glo ATP luminescence, 48-72 h; active compounds read low
Outline: as §2

HACAT [2] = assay: qHTS assay to identify novel small-molecules to repurpose for Merkel cell carcinoma treatment (AID 1296009); conditions: MCC and control cell lines, CellTiter-Glo viability, 72 h; at 44.8 µM (top of the series) unless noted
Outline: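 Cells exposed to NPC (8-point) and MIPE (11-point) compound dilutions for 72 hr at 37 degree celsius; viability read by CellTiter-Glo luminescence, normalized to no-cell and DMSO in-plate controls.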

W2 = assay: qHTS profiling for inhibitors of Plasmodium falciparum proliferation (AID 504749);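 also: 0% = DMSO vehicle and full inhibition = artemisinin control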; conditions: P. falciparum in erythrocytes, SYBR Green DNA, 72 h; series mostly up to 28.7 µM
Outline: as §1
Also: nearly all actives have a fitted effect of over 60% in size.

CCCCCCCC(=O)OCC(COC(=O)CCCCCCC)OC(=O)CCCCCCC
inactive: Potency (TAB109) | Potency (TAB113) | Potency (TAB165) | max response (CRL-7250) -3.96% | max response (HEK293) 1.52% | outcome (HaCat [1]) | max response (KB-3-1) -1.81% | max response (NIH3T3) 4.46% | outcome (HACAT [2])

C=CCSCC1Nc2cc(Cl)c(S(N)(=O)=O)cc2S(=O)(=O)N1 (stereo unspecified)
inactive: Potency (TAB109) | Potency (TAB113) | Potency (TAB165) | max response (CRL-7250) -2.06% | max response (HEK293) 2.45% | outcome (HaCat [1]) | max response (KB-3-1) -3.75% | max response (NIH3T3) 4.06% | outcome (HACAT [2])

O=S1(=O)OC(c2ccc(O)cc2)(c2ccc(O)cc2)c2ccccc21
inactive: Potency (TAB109) | Potency (TAB113) | Potency (TAB165) | Potency (W2) | outcome (CRL-7250) | max response (HEK293) -9.72% | outcome (HaCat [1]) | max response (KB-3-1) 15.7% | outcome (NIH3T3) | outcome (HACAT [2])

CC(=O)NS(=O)(=O)c1ccc(N)cc1
inactive: Potency (TAB109) | Potency (TAB113) | Potency (TAB165) | Potency (W2) | max response (CRL-7250) -3.19% | max response (HEK293) -5.52% | outcome (HaCat [1]) | max response (KB-3-1) 3.12% | max response (NIH3T3) -1.48% | outcome (HACAT [2])

CC[N+](CC)(CC(=O)Nc1c(C)cccc1C)Cc1ccccc1
inactive: Potency (TAB109) | Potency (TAB113) | Potency (TAB165) | max response (CRL-7250) -0.938% | max response (HEK293) 3.4% | outcome (HaCat [1]) | max response (KB-3-1) -3.17% | max response (NIH3T3) 1.97% | outcome (HACAT [2])

Cc1ccc2c(c1)c1c3n2CCNC3CCC1 (stereo unspecified)
inactive: max response (CRL-7250) -2.33% | max response (HEK293) -1.48% | outcome (HaCat [1]) | max response (KB-3-1) -0.231% | max response (NIH3T3) -0.828% | outcome (HACAT [2])

FC(F)(F)C(Cl)Br (stereo unspecified)
inactive: Potency (TAB109) | Potency (TAB113) | Potency (TAB165) | max response (CRL-7250) 3.98% | max response (HEK293) 0.482% | outcome (HaCat [1]) | max response (KB-3-1) -3.43% | outcome (NIH3T3) | outcome (HACAT [2])

COc1nccnc1NS(=O)(=O)c1ccc(N)cc1
inactive: Potency (TAB109) | Potency (TAB113) | Potency (TAB165) | Potency (W2) | max response (CRL-7250) 3.15% | max response (HEK293) 4.9% | outcome (HaCat [1]) | max response (KB-3-1) -12% | outcome (NIH3T3) | outcome (HACAT [2])

O=C1c2cccc(O)c2C(=O)c2c(O)cccc21
inactive: Potency (TAB109) | Potency (TAB113) | Potency (TAB165) | max response (CRL-7250) -1.24% | max response (HEK293) -0.119% | outcome (HaCat [1]) | max response (KB-3-1) 2.38% | max response (NIH3T3) -0.518% | outcome (HACAT [2])

COc1ccccc1OC(=O)Oc1ccccc1OC
inactive: Potency (TAB109) | Potency (TAB113) | Potency (TAB165) | Potency (W2) | outcome (CRL-7250) | max response (HEK293) -4.48% | outcome (HaCat [1]) | max response (KB-3-1) -6.45% | max response (NIH3T3) 0.277% | outcome (HACAT [2])

C=CCNC(N)=S
inactive: Potency (TAB109) | Potency (TAB113) | Potency (TAB165) | Potency (W2) | max response (CRL-7250) -5.07% | max response (HEK293) -1.79% | outcome (HaCat [1]) | max response (KB-3-1) -9.92% | max response (NIH3T3) 4.81% | outcome (HACAT [2])

COc1ccc2cc(CCC(C)=O)ccc2c1
inactive: Potency (TAB109) | Potency (TAB113) | Potency (TAB165) | Potency (W2) | outcome (CRL-7250) | outcome (HEK293) | outcome (HaCat [1]) | max response (KB-3-1) -1.62% | max response (NIH3T3) -0.0731% | outcome (HACAT [2])

Cc1onc(-c2ccccc2)c1-c1ccc(S(N)(=O)=O)cc1
inactive: Potency (TAB109) | Potency (TAB113) | Potency (TAB165) | Potency (W2) | outcome (CRL-7250) | max response (HEK293) -13.2% | outcome (HaCat [1]) | max response (KB-3-1) 6.03% | outcome (NIH3T3) | outcome (HACAT [2])

CC1CCc2cc(F)cc3c(=O)c(C(=O)O)cn1c23 (stereo unspecified)
inactive: Potency (TAB109) | Potency (TAB113) | Potency (TAB165) | Potency (W2) | outcome (CRL-7250) | max response (HEK293) -3.78% | outcome (HaCat [1]) | max response (KB-3-1) -6.7% | max response (NIH3T3) -1.98% | outcome (HACAT [2])

CC(CSC(=O)c1ccccc1)C(=O)N1C[C@@H](Sc2ccccc2)C[C@H]1C(=O)O (stereo partly specified)
inactive: Potency (TAB109) | Potency (TAB113) | Potency (TAB165) | Potency (W2) | max response (CRL-7250) -5.72% | outcome (HEK293) | outcome (HaCat [1]) | max response (KB-3-1) -11.1% | max response (NIH3T3) -0.681% | outcome (HACAT [2]) inactive [at 17.4 µM]

NC(=O)[C@@H]1CSSCCC(=O)N[C@@H](CCCCN=C(N)N)C(=O)NCC(=O)N[C@@H](CC(=O)O)C(=O)N[C@@H](Cc2c[nH]c3ccccc23)C(=O)N2CCC[C@H]2C(=O)N1 ([Mpa][hArg]GDWPC-NH2; disulfide 1-7)
inactive: Potency (TAB109) | Potency (TAB113) | Potency (TAB165) | Potency (W2) | outcome (CRL-7250) | max response (HEK293) -7.03% | outcome (HaCat [1]) | max response (KB-3-1) 3.01% | max response (NIH3T3) -4.92% | outcome (HACAT [2])
